Holding throughout (assay): DAPPL (digital affinity profiling via proximity ligation, sequencing); 10 mM Tris-HCl pH 7.5, 50 mM NaCl, 1 mM DTT, 4% glycerol, room temperature, 30 min; GST-TFs on glutathione beads, 16-mer random dsDNA library, 0.1% formaldehyde crosslink after washing; high values mean tight binding
Common to all, as to conditions: protein: recombinant; tags: N-terminal GST; dsDNA, one strand shown

The target in one test is T1, ELK1 (Homo sapiens, UniProt P19419 1-428).
T1 sequence: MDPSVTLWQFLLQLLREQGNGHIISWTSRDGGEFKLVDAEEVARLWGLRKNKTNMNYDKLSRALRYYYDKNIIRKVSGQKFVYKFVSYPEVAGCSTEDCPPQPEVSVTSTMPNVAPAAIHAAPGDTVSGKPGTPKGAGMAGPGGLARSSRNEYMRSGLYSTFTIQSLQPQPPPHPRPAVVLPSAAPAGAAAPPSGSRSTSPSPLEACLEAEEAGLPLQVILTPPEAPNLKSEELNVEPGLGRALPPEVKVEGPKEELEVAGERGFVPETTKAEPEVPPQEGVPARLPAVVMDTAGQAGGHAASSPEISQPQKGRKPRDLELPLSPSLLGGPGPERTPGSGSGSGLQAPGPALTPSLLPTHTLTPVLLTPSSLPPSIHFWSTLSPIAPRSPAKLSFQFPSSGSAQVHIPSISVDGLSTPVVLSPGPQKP
In a few lines: (§1)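 GST fusions of human transcription factors were expressed in yeast and captured with glutathione beads. Once given DNA barcodes and pooled alongside a tag-only sample, they were incubated for 30 min at room temperature with 200 nmole of a random double-stranded 16-mer DNA library in Tris/NaCl/DTT/glycerol buffer, then washed, crosslinked (0.1% formaldehyde), proximity-ligated, PCR-amplified and sequenced on an Illumina NextSeq500. The binding signal of each hexamer is its read frequency for a factor divided by its frequency for the tag-only sample.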

The next test deals with T2, GABPA (Homo sapiens, UniProt Q06546 1-454).
T2 sequence: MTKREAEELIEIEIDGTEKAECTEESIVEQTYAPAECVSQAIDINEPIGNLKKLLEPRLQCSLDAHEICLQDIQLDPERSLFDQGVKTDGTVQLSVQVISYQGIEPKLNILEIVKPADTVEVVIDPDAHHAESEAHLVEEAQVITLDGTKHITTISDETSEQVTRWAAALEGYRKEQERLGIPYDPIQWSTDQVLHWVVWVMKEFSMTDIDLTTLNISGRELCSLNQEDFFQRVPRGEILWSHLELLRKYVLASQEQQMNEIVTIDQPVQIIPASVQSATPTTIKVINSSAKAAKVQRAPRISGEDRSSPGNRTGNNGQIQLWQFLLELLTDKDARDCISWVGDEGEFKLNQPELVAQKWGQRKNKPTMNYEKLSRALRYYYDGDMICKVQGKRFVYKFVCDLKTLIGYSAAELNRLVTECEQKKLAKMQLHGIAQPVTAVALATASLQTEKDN
In a few lines:
as §1

Another test deals with T3, ERG (Homo sapiens, UniProt P11308 1-479).
T3 sequence: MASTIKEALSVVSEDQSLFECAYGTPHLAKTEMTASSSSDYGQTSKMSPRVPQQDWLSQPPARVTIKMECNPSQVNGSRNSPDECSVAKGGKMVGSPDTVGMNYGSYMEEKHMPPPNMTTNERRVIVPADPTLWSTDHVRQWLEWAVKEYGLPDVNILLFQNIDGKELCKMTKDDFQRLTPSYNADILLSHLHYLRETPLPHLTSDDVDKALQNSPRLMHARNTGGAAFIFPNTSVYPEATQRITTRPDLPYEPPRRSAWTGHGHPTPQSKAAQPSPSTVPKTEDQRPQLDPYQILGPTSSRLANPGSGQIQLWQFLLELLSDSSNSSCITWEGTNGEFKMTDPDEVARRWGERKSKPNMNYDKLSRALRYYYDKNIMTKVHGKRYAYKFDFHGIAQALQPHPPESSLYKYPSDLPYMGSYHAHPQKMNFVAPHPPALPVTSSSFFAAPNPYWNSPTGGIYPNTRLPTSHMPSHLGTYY
In a few lines:
as §1

The next test addresses ELF1 (Homo sapiens, UniProt P32519 1-619). In short, it runs like this:
as §1

In the next test the target is T4, EHF (Homo sapiens, UniProt Q9NZC4 1-300).
T4 sequence: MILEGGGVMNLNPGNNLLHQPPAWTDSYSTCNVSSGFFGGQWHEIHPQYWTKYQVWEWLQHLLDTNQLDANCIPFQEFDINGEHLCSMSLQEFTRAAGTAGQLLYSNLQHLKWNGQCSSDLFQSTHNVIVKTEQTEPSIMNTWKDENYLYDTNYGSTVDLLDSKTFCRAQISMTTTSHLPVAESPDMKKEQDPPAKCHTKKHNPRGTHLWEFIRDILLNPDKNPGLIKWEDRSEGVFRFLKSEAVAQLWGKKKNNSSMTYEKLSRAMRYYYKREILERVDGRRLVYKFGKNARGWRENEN
In short, it runs like this: as §1

The target of another test is SPI1 (Homo sapiens, UniProt P17947 1-270). In short, it runs like this:
as §1

The target in the next test is SPIB (Homo sapiens, UniProt Q01892 1-262). In a few lines: as §1
SPIB, sequence (Q01892 whole entry): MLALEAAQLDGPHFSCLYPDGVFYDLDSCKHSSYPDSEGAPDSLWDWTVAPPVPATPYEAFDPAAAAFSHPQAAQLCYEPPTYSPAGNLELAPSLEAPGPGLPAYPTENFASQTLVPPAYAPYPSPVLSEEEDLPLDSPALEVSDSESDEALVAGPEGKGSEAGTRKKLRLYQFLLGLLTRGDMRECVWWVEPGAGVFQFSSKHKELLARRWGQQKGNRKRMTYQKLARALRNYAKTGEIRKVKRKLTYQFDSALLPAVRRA
Another test has as its target T5, FEV (Homo sapiens, UniProt Q99581 1-238).
T5 sequence: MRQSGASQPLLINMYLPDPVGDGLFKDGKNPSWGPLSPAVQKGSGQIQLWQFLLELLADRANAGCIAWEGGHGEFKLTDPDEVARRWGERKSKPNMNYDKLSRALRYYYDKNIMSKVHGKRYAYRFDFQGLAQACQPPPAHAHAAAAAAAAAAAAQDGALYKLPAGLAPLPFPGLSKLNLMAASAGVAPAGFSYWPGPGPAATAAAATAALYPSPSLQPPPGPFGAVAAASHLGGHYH
In short, it runs like this:
as §1

In the next test the target is ETV5 (Homo sapiens, UniProt P41161 1-510). In a few lines:
as §1

A further test deals with ELF4 (Homo sapiens, UniProt Q99607 1-663). In short, it runs like this:
as §1

A further test deals with T6, ELK4 (Homo sapiens, UniProt P28324-2 1-405).
T6 sequence: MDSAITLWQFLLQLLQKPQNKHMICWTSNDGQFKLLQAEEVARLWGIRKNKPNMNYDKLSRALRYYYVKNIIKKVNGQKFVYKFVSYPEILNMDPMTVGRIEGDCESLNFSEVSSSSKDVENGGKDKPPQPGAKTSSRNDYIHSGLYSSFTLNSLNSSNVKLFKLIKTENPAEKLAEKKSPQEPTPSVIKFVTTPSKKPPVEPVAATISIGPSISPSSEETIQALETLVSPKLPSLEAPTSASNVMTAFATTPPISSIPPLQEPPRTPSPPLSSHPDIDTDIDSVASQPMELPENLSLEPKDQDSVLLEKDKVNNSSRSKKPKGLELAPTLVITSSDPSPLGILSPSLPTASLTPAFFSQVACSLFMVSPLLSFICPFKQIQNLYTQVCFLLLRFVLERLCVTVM
In a few lines: as §1

The target in the next test is T7, ETV2 (Homo sapiens, UniProt O00321 1-342).
T7 sequence: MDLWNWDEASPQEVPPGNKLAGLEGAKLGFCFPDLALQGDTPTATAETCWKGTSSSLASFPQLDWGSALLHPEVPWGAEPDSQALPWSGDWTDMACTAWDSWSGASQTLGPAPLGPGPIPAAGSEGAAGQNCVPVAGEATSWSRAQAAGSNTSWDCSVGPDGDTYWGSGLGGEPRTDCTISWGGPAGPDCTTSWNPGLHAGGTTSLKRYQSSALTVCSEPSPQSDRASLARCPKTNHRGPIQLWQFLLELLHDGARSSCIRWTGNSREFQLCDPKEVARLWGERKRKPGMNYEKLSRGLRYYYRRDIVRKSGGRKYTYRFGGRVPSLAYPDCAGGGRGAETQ
In short, it runs like this:
as §1

A further test deals with ETV1 (Homo sapiens, UniProt P50549 1-477). In short, it runs like this:
as §1

For a further test, the target named is T8, ERF (Homo sapiens, UniProt P50548 1-548).
T8 sequence: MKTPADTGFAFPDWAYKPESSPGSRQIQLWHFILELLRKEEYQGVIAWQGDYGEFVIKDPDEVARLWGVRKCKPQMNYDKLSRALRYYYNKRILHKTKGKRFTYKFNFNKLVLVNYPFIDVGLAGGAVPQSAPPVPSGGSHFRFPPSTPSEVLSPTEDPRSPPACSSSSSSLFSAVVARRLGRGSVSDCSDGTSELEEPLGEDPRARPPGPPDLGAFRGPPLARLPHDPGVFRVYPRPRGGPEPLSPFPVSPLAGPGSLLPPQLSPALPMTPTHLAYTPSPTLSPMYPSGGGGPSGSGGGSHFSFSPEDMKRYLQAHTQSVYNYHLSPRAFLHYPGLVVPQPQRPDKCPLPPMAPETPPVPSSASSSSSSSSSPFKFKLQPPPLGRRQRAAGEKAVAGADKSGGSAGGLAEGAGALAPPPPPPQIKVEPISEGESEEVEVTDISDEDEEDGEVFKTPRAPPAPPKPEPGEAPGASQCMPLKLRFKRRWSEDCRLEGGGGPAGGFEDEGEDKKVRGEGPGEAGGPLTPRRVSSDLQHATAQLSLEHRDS
In a few lines:
as §1

The target in the next test is T9, ETV3L (Homo sapiens, UniProt Q6ZN32 1-361).
T9 sequence: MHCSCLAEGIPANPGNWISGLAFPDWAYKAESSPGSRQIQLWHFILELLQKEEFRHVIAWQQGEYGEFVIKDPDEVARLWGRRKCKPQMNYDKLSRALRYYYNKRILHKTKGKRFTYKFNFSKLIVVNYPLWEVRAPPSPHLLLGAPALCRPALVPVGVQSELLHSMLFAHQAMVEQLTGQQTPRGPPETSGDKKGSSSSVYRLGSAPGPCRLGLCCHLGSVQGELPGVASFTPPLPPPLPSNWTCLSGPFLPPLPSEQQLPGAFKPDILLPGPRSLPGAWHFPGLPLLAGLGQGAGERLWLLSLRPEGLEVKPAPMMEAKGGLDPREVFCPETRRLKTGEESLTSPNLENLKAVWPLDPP
In short, it runs like this: as §1

The target of a further test is T10, ETS2 (Homo sapiens, UniProt P15036 1-469).
T10 sequence: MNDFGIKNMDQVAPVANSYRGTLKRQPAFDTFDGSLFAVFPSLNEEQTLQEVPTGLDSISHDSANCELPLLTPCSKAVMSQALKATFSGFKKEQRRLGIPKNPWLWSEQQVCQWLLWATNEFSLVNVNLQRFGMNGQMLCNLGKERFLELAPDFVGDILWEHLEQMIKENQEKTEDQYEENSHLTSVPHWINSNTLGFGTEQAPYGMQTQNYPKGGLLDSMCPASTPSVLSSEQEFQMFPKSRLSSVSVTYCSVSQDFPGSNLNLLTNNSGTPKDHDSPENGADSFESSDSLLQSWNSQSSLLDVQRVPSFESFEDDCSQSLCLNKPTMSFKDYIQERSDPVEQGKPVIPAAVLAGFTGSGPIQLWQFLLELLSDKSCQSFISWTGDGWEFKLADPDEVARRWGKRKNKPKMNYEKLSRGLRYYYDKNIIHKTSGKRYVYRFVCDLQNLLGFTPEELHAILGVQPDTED
In a few lines: as §1

The next test has as its target T11, ETV7 (Homo sapiens, UniProt Q9Y603 1-341).
T11 sequence: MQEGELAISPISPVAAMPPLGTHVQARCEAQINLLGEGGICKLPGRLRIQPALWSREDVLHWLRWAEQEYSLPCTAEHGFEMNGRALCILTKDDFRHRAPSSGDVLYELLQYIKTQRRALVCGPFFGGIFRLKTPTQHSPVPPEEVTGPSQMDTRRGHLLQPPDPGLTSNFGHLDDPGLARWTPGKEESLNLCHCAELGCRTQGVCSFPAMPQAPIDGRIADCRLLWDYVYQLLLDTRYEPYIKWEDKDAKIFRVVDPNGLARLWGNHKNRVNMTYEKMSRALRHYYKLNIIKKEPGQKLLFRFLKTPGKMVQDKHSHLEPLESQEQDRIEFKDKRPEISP
In short, it runs like this:
as §1

A further test has as its target T12, ETV3 (Homo sapiens, UniProt P41162-2 1-143).
T12 sequence: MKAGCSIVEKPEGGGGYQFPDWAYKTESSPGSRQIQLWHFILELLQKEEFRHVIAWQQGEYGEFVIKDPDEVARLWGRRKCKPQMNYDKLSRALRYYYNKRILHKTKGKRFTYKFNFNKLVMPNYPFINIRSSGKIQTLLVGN
In short, it runs like this: as §1

A further test addresses ETV6 (Homo sapiens, UniProt P41212 1-452). In short, it runs like this:
as §1

ETV6, sequence (P41212 whole entry): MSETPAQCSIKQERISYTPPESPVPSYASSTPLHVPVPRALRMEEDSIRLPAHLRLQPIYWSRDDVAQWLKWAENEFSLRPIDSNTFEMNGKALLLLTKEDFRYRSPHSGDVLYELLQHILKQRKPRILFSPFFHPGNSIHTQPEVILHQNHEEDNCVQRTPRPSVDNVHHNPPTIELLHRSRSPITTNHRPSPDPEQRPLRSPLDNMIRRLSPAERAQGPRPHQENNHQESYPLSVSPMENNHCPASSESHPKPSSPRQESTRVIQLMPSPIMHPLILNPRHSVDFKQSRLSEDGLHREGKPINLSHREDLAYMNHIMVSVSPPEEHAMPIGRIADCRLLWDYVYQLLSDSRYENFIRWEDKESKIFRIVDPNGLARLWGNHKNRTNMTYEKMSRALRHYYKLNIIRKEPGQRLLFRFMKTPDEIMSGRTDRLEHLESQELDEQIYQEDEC
ELF1, sequence (P32519 whole entry): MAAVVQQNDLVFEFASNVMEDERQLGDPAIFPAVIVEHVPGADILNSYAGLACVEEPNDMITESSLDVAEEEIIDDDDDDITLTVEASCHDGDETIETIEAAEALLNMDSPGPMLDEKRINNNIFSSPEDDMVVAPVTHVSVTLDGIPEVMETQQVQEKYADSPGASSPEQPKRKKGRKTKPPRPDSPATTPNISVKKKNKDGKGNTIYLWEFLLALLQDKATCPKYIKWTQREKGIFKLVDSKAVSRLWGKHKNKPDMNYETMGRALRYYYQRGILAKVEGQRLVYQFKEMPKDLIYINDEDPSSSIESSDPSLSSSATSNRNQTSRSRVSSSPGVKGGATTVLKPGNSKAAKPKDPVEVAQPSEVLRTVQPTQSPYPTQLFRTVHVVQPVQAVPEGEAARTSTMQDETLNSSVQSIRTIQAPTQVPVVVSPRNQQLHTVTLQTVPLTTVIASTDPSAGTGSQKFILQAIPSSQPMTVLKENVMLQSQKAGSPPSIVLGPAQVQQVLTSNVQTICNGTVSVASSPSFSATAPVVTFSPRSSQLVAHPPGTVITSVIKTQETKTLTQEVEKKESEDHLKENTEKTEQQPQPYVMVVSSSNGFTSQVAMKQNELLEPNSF
ETV5, sequence (P41161 whole entry): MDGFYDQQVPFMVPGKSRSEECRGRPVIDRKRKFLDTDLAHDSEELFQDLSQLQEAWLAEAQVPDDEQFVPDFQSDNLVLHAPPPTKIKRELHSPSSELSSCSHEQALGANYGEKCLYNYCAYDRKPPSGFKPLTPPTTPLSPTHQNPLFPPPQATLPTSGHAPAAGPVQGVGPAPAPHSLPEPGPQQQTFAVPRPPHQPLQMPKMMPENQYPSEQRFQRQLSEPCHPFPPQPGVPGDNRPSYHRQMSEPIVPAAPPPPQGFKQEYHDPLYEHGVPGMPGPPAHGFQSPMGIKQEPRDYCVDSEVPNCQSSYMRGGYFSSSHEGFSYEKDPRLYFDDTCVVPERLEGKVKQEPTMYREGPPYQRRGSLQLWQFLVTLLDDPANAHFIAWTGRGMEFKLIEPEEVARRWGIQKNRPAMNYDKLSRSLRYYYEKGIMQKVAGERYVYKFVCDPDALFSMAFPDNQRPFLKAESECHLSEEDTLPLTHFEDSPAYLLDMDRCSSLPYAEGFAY
ELF4, sequence (Q99607 whole entry): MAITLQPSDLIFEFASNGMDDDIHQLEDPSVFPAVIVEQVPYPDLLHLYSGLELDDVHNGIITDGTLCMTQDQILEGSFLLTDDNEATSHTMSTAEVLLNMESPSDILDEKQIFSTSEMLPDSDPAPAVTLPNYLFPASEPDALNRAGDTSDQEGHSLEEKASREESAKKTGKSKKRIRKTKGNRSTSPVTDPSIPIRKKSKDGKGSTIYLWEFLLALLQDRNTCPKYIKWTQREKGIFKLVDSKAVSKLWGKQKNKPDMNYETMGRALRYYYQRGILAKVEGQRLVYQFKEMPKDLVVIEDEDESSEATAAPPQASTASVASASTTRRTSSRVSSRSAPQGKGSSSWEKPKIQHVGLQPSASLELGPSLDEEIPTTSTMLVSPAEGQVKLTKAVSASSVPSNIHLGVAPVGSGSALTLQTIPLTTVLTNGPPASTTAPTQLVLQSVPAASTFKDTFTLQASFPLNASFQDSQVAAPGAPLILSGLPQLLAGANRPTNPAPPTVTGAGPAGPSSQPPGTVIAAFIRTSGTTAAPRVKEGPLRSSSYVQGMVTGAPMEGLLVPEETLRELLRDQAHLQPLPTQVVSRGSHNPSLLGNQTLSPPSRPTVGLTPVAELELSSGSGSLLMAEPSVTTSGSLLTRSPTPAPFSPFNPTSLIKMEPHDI
ETV1, sequence (P50549 whole entry): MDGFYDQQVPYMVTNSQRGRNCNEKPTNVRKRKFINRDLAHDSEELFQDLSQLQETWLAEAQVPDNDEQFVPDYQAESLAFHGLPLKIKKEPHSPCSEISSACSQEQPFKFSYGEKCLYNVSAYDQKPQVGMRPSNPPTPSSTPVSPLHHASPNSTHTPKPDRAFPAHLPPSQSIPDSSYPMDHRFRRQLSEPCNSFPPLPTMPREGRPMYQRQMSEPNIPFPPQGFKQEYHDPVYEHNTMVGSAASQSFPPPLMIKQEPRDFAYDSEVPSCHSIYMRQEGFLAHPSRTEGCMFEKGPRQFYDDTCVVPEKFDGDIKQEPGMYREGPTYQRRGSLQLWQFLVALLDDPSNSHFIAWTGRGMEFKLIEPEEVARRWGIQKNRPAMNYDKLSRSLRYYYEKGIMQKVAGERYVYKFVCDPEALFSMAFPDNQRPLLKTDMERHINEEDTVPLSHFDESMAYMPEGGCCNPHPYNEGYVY

Take TGGGGT: the binding signal with ELK1 is 1.05 fold enrichment (6-mer frequency, TF over GST control); with GABPA it was 1.12 fold enrichment (6-mer frequency, TF over GST control); with ERG, 1.1 fold enrichment (6-mer frequency, TF over GST control); in the test with ELF1, 1.09 fold enrichment (6-mer frequency, TF over GST control); with EHF it was 1.03 fold enrichment (6-mer frequency, TF over GST control); in the test with SPI1 it was 1.04 fold enrichment (6-mer frequency, TF over GST control). Also, the binding signal with SPIB is 1.09 fold enrichment (6-mer frequency, TF over GST control); with FEV it was 1.02 fold enrichment (6-mer frequency, TF over GST control); with ETV5, 1.13 fold enrichment (6-mer frequency, TF over GST control); with ELF4, 1.08 fold enrichment (6-mer frequency, TF over GST control); with ELK4 it was 1.21 fold enrichment (6-mer frequency, TF over GST control); with ETV2 it was 1.08 fold enrichment (6-mer frequency, TF over GST control). For the same sequence, the binding signal in the test with ETV1 is 1.14 fold enrichment (6-mer frequency, TF over GST control); in the test with ERF, 1.02 fold enrichment (6-mer frequency, TF over GST control); with ETV3L, 1.2 fold enrichment (6-mer frequency, TF over GST control); in the test with ETS2 it was 1.2 fold enrichment (6-mer frequency, TF over GST control); with ETV7, 1.05 fold enrichment (6-mer frequency, TF over GST control); with ETV3 it was 1.14 fold enrichment (6-mer frequency, TF over GST control). The binding signal with ETV6 is 1.09 fold enrichment (6-mer frequency, TF over GST control).
